PubChem BioAssay AID488977 (Johns Hopkins Ion Channel Center, 2010)
Screen size: about 310,000 compounds; about 1,500 (0.48%) were called active.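 The calls were made as follows: active = initial fluorescence not abnormally high and integrated response B-score, plate-corrected, over 3 SD above library mean; inactive = the rest.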 Only a selection was taken, and actives are over-represented in it overall.

biological target: High affinity choline transporter 1 (Homo sapiens) (UniProt Q9GZV3); assay: CHT positive allosteric modulators, primary screen, cell-based, membrane potential dye, choline EC20 (AID 488977); conditions: CHT-expressing cells, at 10 µM, LV-AA mutant CHT in HEK293 cells; hits give high values
Sequence (Q9GZV3 whole entry, looked up): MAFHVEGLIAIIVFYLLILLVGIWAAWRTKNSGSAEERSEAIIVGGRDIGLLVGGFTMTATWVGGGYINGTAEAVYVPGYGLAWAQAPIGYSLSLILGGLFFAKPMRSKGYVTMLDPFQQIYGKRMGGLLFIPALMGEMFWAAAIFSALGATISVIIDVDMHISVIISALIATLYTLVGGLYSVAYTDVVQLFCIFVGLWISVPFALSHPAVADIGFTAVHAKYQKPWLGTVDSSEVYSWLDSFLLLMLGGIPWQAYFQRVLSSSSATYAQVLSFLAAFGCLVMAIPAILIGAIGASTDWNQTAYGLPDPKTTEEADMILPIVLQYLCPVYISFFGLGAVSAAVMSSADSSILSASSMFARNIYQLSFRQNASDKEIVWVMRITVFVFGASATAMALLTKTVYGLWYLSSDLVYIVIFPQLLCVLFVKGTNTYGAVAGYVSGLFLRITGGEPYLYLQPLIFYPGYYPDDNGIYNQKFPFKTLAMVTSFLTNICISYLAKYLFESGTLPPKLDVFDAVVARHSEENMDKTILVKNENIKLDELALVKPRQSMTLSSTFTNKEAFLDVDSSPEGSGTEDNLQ

B-score, inactive:
O=C(C[n+]1cc(-c2ccc(Cl)c(Cl)c2)n2c1CCC2)c1cccs1, COc1ccc(Nc2nnc(C)c3ccccc23)cc1, CN(C)C1=NC[C@H](Cc2ccccc2)N1CCc1ccc(F)cc1, O=C(COC(=O)Cc1c[nH]c2ccccc12)NCCc1ccccc1, CCCn1c(C)cc(-c2csc(NC(=O)CCc3nc4ccccc4c(=O)[nH]3)n2)c1C, CCN(CC)c1ccc(S(=O)(=O)N2CCCCC2)cc1NC(=O)C1=COCCO1, CC(C)c1nc2sc3c(c2c(=O)n1N)CC(C)(C)OC3, O=C(CCCn1c(SCC(=O)c2ccc(F)cc2)nc2ccccc2c1=O)NCc1ccco1, OCc1ccc(-c2ccccc2)c(-c2ccccc2)c1, O=C(NCC(c1ccco1)N1CCc2ccccc2C1)c1ccccc1Cl (stereo not given), O=C(C1CCCO1)N1CCC(c2nc3ccccc3[nH]2)CC1 (stereo not given), CCn1cc(C(=O)NCCO)c(=O)c2cc(F)c(N3CCN(C)CC3)cc21, CC(C)c1ccc(S(=O)(=O)N2CCN(C(=O)CN3C(=O)NC(C)(c4ccccc4)C3=O)CC2)cc1 (stereo not given), CCN1/C(=C\c2ccc3ccccc3[n+]2CC)Sc2cc(C)ccc21, N=c1c2c3c(sc2nc2n1CCCCC2)CCCC3, Cc1ccc(C)c(OCCC(=O)Nc2cccc(S(=O)(=O)N3CCCC3)c2)c1, CCN(CC)CCn1c2c(c(SCC(=O)Nc3nc4ccccc4s3)nc1=O)CCCC2, CCOC(=O)N1CCN(C(=O)c2ccc(S(=O)(=O)Nc3cccc(C(F)(F)F)c3)cc2)CC1, CCCCn1c(N)c(N(CC(C)C)C(=O)c2ccc(-n3c(C)ccc3C)cc2)c(=O)[nH]c1=O, COc1ccc(C(=O)NCC(c2ccco2)N2CCc3ccccc32)cc1OC (stereo not given), CCN1C(=NCCc2cccnc2)N[C@@H](c2ccccc2)C(C(=O)OC)=C1C, Cc1ccc(S(=O)(=O)N2CCC(C(=O)NCCC3=CCCCC3)CC2)cc1C, O=C(Nc1ccc(C(=O)N2CCOCC2)cc1)Nc1cccc(C(F)(F)F)c1, Nc1nonc1-n1nnc(C(=O)N/N=C/c2ccccc2O)c1CN1CCCC1, Cn1cccc1C(=O)NNC(=O)COc1ccc(Br)cc1, CCOc1ccc(C2c3[nH]c4ccccc4c3CCN2Cc2cn(CC)nc2C)cc1 (stereo not given), C#CCOCCOCCOCCNc1nc(N2CCN(C(=O)CCCCCCCCCCNC(=O)[C@H]([C@@H](C)CC)n3cc(CCCCN=C(N)N)nn3)CC2)nc(N2CCN(C(=O)CCCCCCCCCCNC(=O)[C@H](CO)n3cc(CCCSC)nn3)CC2)n1, COc1ccc(NC(=O)CN(C)C(=O)CC2CCCCC2)cc1, CCc1ccc(Nc2n[n+](-c3ccccc3)c(-c3cccc(Cl)c3Cl)s2)cc1, Nc1nc(SCC(=O)NCCN2CCOCC2)nc2sc3c(c12)CCC3, CCN1C(=O)[C@H]2[C@@H](c3ccc(-c4ccc(F)cc4)cc3)N[C@@](Cc3ccccc3)(C(=O)OC)[C@H]2C1=O, COc1ccc(S(=O)(=O)N2CCCCC2)cc1NC(=O)C1CC(=O)N(c2ccc3c(c2)OCCO3)C1 (stereo not given), CCCCCCSc1ccc([C@@H]2[C@@H]3C(=O)N(CC)C(=O)[C@@H]3[C@]3(C(=O)OC)CCCCN23)cc1OC, Nc1ccccc1SC(C[N+](=O)[O-])c1ccccc1 (stereo not given), C=CCNc1nnc(SCC(=O)N2CCCCC2)c2ccccc12, O=C(Nc1ncccc1O)c1ccc(C(=O)c2ccccc2)cc1, COc1ccc(NC(=O)CCC(=O)N2CCN(S(=O)(=O)c3ccc(C)cc3)CC2)c(OC)c1, O=C(CSc1nnc(-c2ccccc2)o1)N1CCOCC1, C=CCOc1cccc(C2C(C(=O)c3ccc(C)o3)=C(O)C(=O)N2c2nnc(C)s2)c1 (stereo not given), CCOC(=O)CN(C)S(=O)(=O)c1ccc(-c2cc(C(=O)OC)sc2C(F)(F)F)cc1, COc1ccccc1CCC(=O)NNC(=O)c1ccncc1, O=C(c1cc(Cl)cc(Cl)c1)N1CCC(=O)N(C(COCc2ccccc2)Cc2ccccc2)CC1 (stereo not given), CN1CCN(c2nc3c(c(=O)[nH]c(=O)n3C)n2Cc2cccc3ccccc23)CC1, CCN(CC(=O)Nc1cccc(S(=O)(=O)N2CCCCC2)c1)Cc1ccccc1, COc1cc(C(=O)NCC(=O)NCCSc2ccc(Br)cc2)cc(OC)c1OC, CN(Cc1ccccc1F)C(=O)C(Cc1ccccc1)NC(=O)c1ccccc1 (stereo not given), Cc1ccc(N2CC(C(=O)N3CCC4(CC3)CC(=O)c3ccccc3O4)CC2=O)cc1C (stereo not given), C#CCOCCOCCOCCNc1nc(N2CCN(C(=O)CCCCCCCCCCNC(=O)Cn3cc(CCCCCN)nn3)CC2)nc(N2CCN(C(=O)CCCCCCCCCCNC(=O)[C@H](CO)n3cc(CCCSC)nn3)CC2)n1, Cc1ccc(Oc2nc(-c3ccccn3)nc3ccccc23)cc1, CCCCCCCNC(=O)C1(CC2CC(c3cccc(Br)c3)=NO2)CCN(C(=O)c2cc(OCC)c(OCC)c(OCC)c2)CC1 (stereo not given), CC1=CC(C)(C)N(C(=O)CSc2nccn2C)c2cc(C)ccc21, COc1ccccc1N(C)S(=O)(=O)c1ccc(Cl)c(C(=O)Nc2ccncc2)c1, COc1cc(C(=O)N(C)Cc2cccc(OC)c2OC)ccc1OCC(=O)Nc1cccc(C(F)(F)F)c1, COc1ccc2c(c1)[C@H]1[C@H](CO2)[C@H](c2ccccc2)[C@]2(C)C(=O)Nc3cc(F)c(F)cc3C(=O)N12, c1ccc2c(C[n+]3csc4ccccc43)cccc2c1, CC1(C)CC[C@]2(C(=O)O)CC[C@]3(C)C(=CCC4[C@@]5(C)CC[C@H](O)C(C)(C)C5[C@H](O)C[C@]43C)[C@@H]2C1 (stereo not given in full), O=C(Nc1ccc(S(=O)(=O)N2CCCCC2)cc1)C1CCN(C(=O)c2ccc(F)cc2)CC1, CCCNC(=O)c1ccc(N2CCC3(CC2)CC(c2cccc(Br)c2)=NO3)c(NC(=O)c2ccco2)c1, COc1ccccc1CNC(=O)C1CCN(S(=O)(=O)c2ccc3c(c2)OCCO3)CC1, O=S(=O)(NCCCc1ccccc1)c1ccc(Br)cc1, COc1ccc(CCNc2cc(N3CCN(C(=O)c4ccccc4OC)CC3)ccc2[N+](=O)[O-])cc1OC, Cc1ccc(OCC(=O)Oc2ccccc2[N+](=O)[O-])cc1, COc1cc(/C=N/NC(=O)c2cc(-c3ccccc3C)nc3ccccc23)cc(OC)c1O, COc1ccc(C2CC(=O)Nc3cc(C)c(C)cc32)c(OC)c1OC (stereo not given), NC(N)=Nc1nc(-c2ccccc2)c2cc(Cl)ccc2n1, Cc1nc2ccccc2c(=O)n1Cc1ccc([N+](=O)[O-])cc1, CCOC(=O)C1CCN(c2ccc(C(=O)O)cc2[N+](=O)[O-])CC1, O=C(CSC1=NS(=O)(=O)c2cc(F)ccc2N1)Nc1ccccc1F, COc1cccc(OCCCN2CCCCCC2)c1, CCOC(=O)[C@H]1[C@H]2COc3ccc(Cl)cc3[C@@H]2N2C(=O)c3cc(C)ccc3NC(=O)[C@@]12C, COc1cc2c(cc1O)C(SC)=NC(C)(C)C2, Cc1ccc(-c2c[n+](CC(=O)Nc3ccccc3)c3n2CCC3)cc1, Cc1nc(/N=C(\N)NC(=O)NC2CCCCC2)nc2ccccc12, CCN1C(=O)[C@@H]2[C@@H](c3ccc(-c4ccc(OC)cc4)c(OC)c3)N3CCC[C@@]3(C(=O)OC)[C@@H]2C1=O, O=C(Nc1ccc2c(c1)OCO2)c1ccc(N2C(=O)c3ccccc3C2=O)cc1, Clc1c(OCCCn2ccnc2)ccc2ccccc12, CCCc1cc(=O)oc2c(C)c(OC(C)C(=O)NCC(O)c3ccccc3)ccc12 (stereo not given), Cc1ccc(Cn2cc(C(=O)NN)c(=O)c3ccc(F)cc32)cc1, CN1CCN(c2cc3c(cc2F)c(=O)c(C(=O)O)cn3CCF)CC1, COc1ccc(C(CNC(=O)c2cccc(NS(=O)(=O)c3ccc(C)c(F)c3)c2)N2CCCC2)cc1 (stereo not given), Cc1cc(C)cc(NC(=O)COc2coc(CN3CCN(c4ccccc4)CC3)cc2=O)c1

B-score, active:
O=C(NCCC1=CCCCC1)C1CCN(Cc2cnn(-c3ccccc3)c2-n2cccc2)CC1 6.26, N#Cc1ccc(/C=C2\CCn3c2nc2cc(C(=O)O)ccc2c3=O)cc1 6.78, Cc1ccc(-n2c(C)cc(/C=N\NC(=O)CC(=O)NC(C)C)c2C)cc1 11.1, Cn1c(=O)n(C)c2cc(C(=O)Nc3ccc4c(c3)OCO4)ccc21 6.95, CC(=O)N1CC[n+]2c(-c3ccc([N+](=O)[O-])cc3)csc21 7.27, CCOC(=O)c1cn(CC)c2cc(F)c(F)cc2c1=O 7.03, COc1cc2c(cc1OC)C(Nc1ccc(S(N)(=O)=O)cc1)=NC(C)(C)C2 9.17, Cc1cc(=O)oc2c(C)c(OC(C)C(=O)NC3CCN(Cc4ccccc4)CC3)ccc12 (stereo not given) 6.43, CC1=CC(C)(C)N(C(=O)CSc2nnc(-c3ccccc3)o2)c2ccc(C)cc21 9.98, Cc1ccccc1C(=O)NCC(c1ccco1)N1CCc2ccccc21 (stereo not given) 7.63, O=C(c1ccccc1F)N(Cc1ccccc1)Cc1ccccc1 6.51, COc1cc2nc(N3CCN(C(=O)[C@@H]4CCCO4)CC3)nc(N)c2cc1OC 8.15, Cc1nc2ccccc2c(=O)n1CCCn1ccnc1 8.67, Cc1cccn2c(=O)c3cc(C#N)c(=O)n(CCCN4CCOCC4)c3nc12 7.22, CCCCn1c(N)c(N(CCC(C)C)C(=O)c2ccc(COc3ccccc3)o2)c(=O)[nH]c1=O 12.1, CCCCN(CCCC)CC(O)Cn1c2ccccc2c(=O)c2ccccc21 (stereo not given) 8.77, C=CCNc1nnc(C)c2ccccc12 7.04, CC(C)(C)Nc1nc(-c2ccccn2)nc2ccccc12 6.37, CC(Sc1nc2ccccc2c(=O)n1Cc1ccco1)C(=O)c1ccccc1 (stereo not given) 7.82
